Experimental data from the supplement of paper PMC11732987, “Enantioselective OTUD7B fragment discovery through chemoproteomics screening and high-throughput optimisation” (Communications Chemistry, 2025).

Columns and labels:
Experiment in all cases: log2 ratio of Biotin-Ahx-Ub-VS probe labelling (fragment/DMSO); higher = less target engagement (more negative = stronger competition), active = hit call of the paper (q ≤ 0.05, log2 ratio ≤ -1)
Conditions in all cases: compound concentration: 200 uM; treatment time: 3 h
OTUD6B = molecular target: T1, OTUD6B (UniProt Q8N6M0)
T1 sequence (whole entry): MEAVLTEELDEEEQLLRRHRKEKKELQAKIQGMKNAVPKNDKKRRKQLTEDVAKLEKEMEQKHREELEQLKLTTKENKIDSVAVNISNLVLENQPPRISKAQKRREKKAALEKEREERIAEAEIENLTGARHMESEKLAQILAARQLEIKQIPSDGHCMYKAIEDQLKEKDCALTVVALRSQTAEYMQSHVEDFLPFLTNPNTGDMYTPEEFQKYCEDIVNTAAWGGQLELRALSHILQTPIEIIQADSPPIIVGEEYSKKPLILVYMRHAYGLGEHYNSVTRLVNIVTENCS
Method in brief: (§1)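 HEK293T lysate (495 µg per sample, in Tris/CHAPS/IGEPAL buffer with protease inhibitors) was exposed in triplicate for 3 h to fragment at 200 µM or to vehicle, then to Biotin-Ahx-Ub-VS at 0.5 µM final for 1 h. Labelled DUBs were enriched on NeutrAvidin, digested with LysC and trypsin, and analysed by diaPASEF LC-MS/MS. Spectronaut label-free quantities were normalised to the global median, and values are average log2 ratios of fragment over vehicle from an unpaired t-test. Only proteins with ≥2 unique peptides were used.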

OTUD7B = molecular target: T2, OTUD7B (UniProt Q6GQQ9)
T2 sequence (whole entry): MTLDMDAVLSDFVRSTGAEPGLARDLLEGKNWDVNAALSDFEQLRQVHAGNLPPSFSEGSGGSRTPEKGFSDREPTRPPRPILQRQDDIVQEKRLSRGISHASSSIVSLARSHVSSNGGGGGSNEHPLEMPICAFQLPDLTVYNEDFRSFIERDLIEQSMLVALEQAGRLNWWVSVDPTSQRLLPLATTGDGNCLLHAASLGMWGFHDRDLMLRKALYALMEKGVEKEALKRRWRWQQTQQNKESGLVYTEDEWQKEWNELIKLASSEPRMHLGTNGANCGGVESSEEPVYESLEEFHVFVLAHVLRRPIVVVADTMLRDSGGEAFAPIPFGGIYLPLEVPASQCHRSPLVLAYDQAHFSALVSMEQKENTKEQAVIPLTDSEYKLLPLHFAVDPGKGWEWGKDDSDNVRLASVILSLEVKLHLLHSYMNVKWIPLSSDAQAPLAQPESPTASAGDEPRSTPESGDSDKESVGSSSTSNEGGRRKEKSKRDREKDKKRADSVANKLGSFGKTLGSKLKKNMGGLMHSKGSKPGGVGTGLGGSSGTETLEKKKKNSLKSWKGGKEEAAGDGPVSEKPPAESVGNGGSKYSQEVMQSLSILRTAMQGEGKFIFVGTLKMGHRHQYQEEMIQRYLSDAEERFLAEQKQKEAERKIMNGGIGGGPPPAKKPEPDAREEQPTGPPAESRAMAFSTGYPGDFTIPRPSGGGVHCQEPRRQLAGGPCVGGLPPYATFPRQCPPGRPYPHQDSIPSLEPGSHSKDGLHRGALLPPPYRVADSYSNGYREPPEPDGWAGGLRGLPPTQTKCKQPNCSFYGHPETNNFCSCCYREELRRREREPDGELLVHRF
Method in brief: as §1

PRPF8 = PRPF8 (UniProt Q6P2Q9)
Method in brief: as §1

PSMD7 = molecular target: T3, PSMD7 (UniProt P51665)
T3 sequence (whole entry): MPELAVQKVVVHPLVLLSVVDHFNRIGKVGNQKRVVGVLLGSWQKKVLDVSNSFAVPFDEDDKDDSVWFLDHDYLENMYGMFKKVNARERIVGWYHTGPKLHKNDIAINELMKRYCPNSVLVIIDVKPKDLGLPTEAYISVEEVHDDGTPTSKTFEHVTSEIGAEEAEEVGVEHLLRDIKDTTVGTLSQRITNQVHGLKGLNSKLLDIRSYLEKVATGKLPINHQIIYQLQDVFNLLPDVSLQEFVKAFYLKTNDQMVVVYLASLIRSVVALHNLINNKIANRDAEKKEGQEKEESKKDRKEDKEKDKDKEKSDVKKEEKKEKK
Method in brief: as §1

UCHL1 = UCHL1 (UniProt P09936)
Sequence of UCHL1 (P09936 whole entry, looked up): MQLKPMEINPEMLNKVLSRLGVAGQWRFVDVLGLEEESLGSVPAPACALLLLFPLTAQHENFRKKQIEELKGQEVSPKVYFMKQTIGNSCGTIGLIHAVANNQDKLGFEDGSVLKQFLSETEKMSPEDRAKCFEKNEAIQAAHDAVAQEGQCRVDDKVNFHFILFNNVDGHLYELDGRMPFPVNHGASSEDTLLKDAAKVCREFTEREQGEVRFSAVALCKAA
Method in brief: as §1

UCHL3 = molecular target: T4, UCHL3 (UniProt P15374)
T4 sequence (whole entry): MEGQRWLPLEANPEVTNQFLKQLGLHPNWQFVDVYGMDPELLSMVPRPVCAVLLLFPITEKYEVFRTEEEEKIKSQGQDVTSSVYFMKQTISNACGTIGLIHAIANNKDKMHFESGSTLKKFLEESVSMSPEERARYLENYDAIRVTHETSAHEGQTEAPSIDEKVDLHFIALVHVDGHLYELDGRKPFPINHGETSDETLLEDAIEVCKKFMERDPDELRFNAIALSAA
Method in brief: as §1

UCHL5 = molecular target: T5, UCHL5 (UniProt Q9Y5K5)
T5 sequence (whole entry): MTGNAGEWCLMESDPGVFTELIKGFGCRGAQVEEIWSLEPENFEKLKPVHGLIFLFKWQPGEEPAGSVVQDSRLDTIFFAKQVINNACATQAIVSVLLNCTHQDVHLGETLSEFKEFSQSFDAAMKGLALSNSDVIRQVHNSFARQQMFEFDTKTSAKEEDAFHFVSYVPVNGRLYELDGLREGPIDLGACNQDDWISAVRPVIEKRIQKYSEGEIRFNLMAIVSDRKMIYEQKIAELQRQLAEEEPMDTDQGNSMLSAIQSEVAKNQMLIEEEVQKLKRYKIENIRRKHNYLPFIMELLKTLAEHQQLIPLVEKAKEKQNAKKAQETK
Method in brief: as §1

USP10 = USP10 (UniProt Q14694)
Sequence of USP10 (Q14694 whole entry): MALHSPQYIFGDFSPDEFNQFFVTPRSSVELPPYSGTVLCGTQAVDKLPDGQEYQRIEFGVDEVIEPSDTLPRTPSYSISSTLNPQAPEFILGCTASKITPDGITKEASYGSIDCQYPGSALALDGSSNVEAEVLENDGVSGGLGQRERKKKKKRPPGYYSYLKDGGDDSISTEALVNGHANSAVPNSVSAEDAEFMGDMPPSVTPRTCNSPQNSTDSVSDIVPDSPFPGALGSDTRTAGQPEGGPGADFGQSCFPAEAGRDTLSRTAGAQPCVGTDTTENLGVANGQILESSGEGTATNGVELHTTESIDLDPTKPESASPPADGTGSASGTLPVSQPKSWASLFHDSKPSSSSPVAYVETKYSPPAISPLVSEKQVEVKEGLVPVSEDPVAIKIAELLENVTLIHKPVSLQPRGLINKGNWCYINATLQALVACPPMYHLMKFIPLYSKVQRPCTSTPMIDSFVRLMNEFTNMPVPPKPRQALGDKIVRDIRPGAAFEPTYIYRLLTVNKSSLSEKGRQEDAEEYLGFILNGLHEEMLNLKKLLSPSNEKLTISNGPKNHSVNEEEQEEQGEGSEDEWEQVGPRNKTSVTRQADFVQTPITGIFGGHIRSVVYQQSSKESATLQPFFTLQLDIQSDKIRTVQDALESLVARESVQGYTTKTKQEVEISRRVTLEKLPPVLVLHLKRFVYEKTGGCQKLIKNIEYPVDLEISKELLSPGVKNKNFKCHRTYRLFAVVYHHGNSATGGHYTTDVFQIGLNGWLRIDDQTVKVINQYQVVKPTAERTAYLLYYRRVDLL
Method in brief: as §1

USP15 = molecular target: T6, USP15 (UniProt Q9Y4E8)
T6 sequence (whole entry): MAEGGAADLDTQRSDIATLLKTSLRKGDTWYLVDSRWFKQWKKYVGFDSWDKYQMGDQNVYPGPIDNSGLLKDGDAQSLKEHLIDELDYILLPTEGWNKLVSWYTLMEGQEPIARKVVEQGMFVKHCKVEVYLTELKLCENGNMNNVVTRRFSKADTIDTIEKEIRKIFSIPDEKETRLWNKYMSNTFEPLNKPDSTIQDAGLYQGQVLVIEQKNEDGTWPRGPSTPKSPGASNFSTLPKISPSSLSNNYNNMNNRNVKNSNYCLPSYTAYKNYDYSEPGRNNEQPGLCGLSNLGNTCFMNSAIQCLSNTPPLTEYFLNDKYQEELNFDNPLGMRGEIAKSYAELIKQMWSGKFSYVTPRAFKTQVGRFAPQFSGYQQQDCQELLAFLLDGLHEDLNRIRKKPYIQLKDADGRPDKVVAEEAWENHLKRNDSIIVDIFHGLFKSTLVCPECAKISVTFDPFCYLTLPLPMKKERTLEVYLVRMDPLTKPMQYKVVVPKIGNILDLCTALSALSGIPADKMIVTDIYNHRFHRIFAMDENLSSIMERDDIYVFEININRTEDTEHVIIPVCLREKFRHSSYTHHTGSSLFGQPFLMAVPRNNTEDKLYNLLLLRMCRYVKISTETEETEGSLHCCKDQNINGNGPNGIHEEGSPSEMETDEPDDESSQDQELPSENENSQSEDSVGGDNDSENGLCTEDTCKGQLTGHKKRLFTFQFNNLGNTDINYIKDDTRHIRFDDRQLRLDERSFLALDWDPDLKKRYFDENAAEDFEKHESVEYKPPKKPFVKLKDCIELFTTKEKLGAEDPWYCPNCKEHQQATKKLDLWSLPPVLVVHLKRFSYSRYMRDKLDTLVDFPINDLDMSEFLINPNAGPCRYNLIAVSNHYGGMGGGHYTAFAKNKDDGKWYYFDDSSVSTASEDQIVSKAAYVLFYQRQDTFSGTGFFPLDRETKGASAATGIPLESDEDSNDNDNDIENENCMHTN
Method in brief: as §1

USP16 = USP16 (UniProt Q9Y5T5)
Sequence of USP16 (Q9Y5T5 whole entry, looked up): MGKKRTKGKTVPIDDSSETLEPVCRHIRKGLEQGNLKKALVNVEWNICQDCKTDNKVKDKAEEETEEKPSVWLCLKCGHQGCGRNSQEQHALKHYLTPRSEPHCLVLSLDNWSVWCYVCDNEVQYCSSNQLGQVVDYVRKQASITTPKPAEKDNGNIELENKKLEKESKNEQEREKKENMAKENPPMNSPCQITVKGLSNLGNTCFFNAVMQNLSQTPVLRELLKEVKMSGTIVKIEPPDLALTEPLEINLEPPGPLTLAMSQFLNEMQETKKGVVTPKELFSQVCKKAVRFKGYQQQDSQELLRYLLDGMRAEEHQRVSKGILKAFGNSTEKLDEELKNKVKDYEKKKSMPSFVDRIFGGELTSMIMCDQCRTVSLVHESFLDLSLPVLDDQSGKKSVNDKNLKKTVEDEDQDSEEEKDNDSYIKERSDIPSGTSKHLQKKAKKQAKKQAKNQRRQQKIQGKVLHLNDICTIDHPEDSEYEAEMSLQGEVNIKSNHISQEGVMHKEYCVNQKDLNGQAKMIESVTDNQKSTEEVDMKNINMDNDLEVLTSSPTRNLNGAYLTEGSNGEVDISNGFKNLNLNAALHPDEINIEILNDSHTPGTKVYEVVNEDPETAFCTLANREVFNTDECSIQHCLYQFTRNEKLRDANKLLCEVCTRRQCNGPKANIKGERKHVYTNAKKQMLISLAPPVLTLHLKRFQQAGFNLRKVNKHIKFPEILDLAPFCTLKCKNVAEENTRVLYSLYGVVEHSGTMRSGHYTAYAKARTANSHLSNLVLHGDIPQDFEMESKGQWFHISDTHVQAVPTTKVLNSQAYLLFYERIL
Method in brief: as §1

Measured: log2 ratio of Biotin-Ahx-Ub-VS probe labelling

Cl.O=C(CCl)NCc1ccnc(Oc2ccccc2F)c1
active: UCHL1 -1.49
inactive: OTUD6B -0.263 | OTUD7B -0.533 | PRPF8 -0.054 | PSMD7 -0.0622 | UCHL3 0.27 | UCHL5 -0.282 | USP10 -0.187 | USP15 -0.115 | USP16 0.275
